Reference: PubChem BioAssay (Tox21)
Results filed as inconclusive are left out. A call without a number means that no potency is given here. Calls of active or inactive are those of the source. Unless noted, the call rests on the fitted dose curve; in most records, active means well fitted curve in the direction sought with a large enough effect in the repeat runs; inconclusive means weak or mixed curves; inactive means no such curve, though single readings can be large; an effect the other way counts as inactive or inconclusive.

Assays:
[1] = target: Estrogen receptor beta (Homo sapiens) (UniProt Q92731); test: qHTS assay to identify small molecule antagonists of the estrogen receptor beta (ER-beta) signaling pathway (AID 1259378; active means well fitted inhibition curve with a large enough effect in the signal ratio in the repeat runs, not every such curve was filed as active; the % refers to the signal ratio)
Sequence of Estrogen receptor beta (Homo sapiens) (Q92731 whole entry, looked up): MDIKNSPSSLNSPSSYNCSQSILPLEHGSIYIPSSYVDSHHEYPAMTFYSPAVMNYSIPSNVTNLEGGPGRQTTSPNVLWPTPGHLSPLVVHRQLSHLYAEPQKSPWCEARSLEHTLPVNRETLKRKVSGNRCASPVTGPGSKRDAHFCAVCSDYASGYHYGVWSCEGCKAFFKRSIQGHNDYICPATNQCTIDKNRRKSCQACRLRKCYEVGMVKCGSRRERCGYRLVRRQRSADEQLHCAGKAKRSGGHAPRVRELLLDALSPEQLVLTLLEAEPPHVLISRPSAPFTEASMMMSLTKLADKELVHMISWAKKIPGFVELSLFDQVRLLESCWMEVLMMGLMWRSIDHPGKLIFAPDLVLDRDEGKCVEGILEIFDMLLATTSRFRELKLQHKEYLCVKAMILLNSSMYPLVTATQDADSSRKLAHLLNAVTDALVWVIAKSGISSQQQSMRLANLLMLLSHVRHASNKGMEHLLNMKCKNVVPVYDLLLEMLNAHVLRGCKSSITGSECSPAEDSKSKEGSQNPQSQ
Method in brief: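 ER-beta-UAS-bla HEK293T cells in 2% charcoal-stripped FBS medium treated with compound plus 1nM final 17-beta-estradiol for 16 hr at 37C. Beta-lactamase reporter read by FRET substrate fluorescence after 2 hours at room temperature.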

[2] = qHTS assay to identify small molecule agonists of the androgen receptor (AR) signaling pathway in the presence of an antagonist - cell viability counter screen (AID 1259379); further: nearly all actives have a fitted effect of over 25% in size; further: potency means the concentration at half of the fitted maximal effect
Method in brief: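 Fluorescence from CellTiter-Fluor, added after 15 hr and read 1 hr later, gave cell viability. Cells were MDA-kb2 exposed to compounds (15 concentrations) in the presence of 3.0uM nilutamide at 37C, 0% CO2.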

[3] = qHTS assay to identify small molecule agonists of the estrogen receptor beta (ER-beta) signaling pathway - cell viability counter screen (AID 1259380); further: nearly all actives have a fitted effect of over 30% in size; further: potency means the concentration at half of the fitted maximal effect
Method in brief: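 Same-well viability counter screen. Cells: ER-beta-UAS-bla HEK293T, plated 6 hr before compound, in 2% charcoal-stripped FBS. Compound exposure 16 hr, 37C; viability by CellTiter-Glo luminescence after 30 min at room temperature.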

[4] = qHTS assay to identify small molecule antagonists of the estrogen receptor beta (ER-beta) signaling pathway - cell viability counter screen (AID 1259382); further: nearly all actives have a fitted effect of over 55% in size; further: potency means the concentration at half of the fitted maximal effect
Method in brief: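 Following a 6 hr plating period, HEK293T cells carrying a UAS-driven beta-lactamase reporter under ER-beta control received compounds and 1nM E2 (final). After 16 hr at 37C and 2 hr substrate loading, CellTiter-Glo luminescence indicated viability.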

[5] = target: Estrogen receptor (Homo sapiens) (UniProt P03372); test: qHTS assay to identify small molecule agonists of the estrogen receptor alpha (ER-alpha) signaling pathway in the presence of an antagonist (AID 1259383; calls by dose curve; further: top concentration of the series differs between compounds; nearly all actives have a fitted effect of over 15% in size)
Sequence of Estrogen receptor (Homo sapiens) (P03372 whole entry, looked up): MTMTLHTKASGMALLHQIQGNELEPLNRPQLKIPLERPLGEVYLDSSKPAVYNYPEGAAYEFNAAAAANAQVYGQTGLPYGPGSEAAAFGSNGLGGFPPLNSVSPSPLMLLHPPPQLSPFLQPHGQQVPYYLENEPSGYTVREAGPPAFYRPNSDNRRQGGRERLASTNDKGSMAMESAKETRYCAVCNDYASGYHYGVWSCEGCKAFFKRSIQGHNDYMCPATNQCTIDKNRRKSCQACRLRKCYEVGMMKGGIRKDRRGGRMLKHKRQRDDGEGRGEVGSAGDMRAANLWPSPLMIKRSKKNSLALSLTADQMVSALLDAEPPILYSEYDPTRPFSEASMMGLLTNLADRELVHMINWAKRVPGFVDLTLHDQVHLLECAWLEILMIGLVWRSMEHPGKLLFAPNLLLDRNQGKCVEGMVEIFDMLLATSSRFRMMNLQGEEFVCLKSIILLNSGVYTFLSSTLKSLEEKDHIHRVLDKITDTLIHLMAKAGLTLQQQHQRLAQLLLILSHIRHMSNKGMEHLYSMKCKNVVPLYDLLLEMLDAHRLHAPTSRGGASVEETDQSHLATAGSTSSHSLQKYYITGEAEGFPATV
Method in brief: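 Cells are hormone-deprived for 5 days (charcoal-stripped FBS, no phenol red), plated for 24hr, spiked with 10.0nM ICI-182,780, then dosed at 15 concentrations. After 22hr at 37C, ONE-Glo luminescence reports ERE-luciferase activity.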

[6] = qHTS assay to identify small molecule agonists or antagonists of the thyroid stimulating hormone receptor (TSHR) signaling pathway - wild type cell line counter screen (AID 1259384; calls by dose curve)
Method in brief: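 Wild-type Hek293 cells, 800/well, 18 h at 37C, then compound with Ro20-1724 for 30 min RT. cAMP by HTRF (cAMP-d2/anti-cAMP cryptate), 1 h RT, fluorescence read. 15 concentrations, triplicates.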

[7] = target: Thyrotropin receptor (Homo sapiens) (UniProt P16473); test: qHTS assay to identify small molecule antagonists of the thyroid stimulating hormone receptor (TSHR) signaling pathway (AID 1259385; calls by dose curve; further: nearly all actives have a fitted effect of over 20% in size; further: potency means the concentration at half of the fitted maximal effect)
Sequence of Thyrotropin receptor (Homo sapiens) (P16473 whole entry, looked up): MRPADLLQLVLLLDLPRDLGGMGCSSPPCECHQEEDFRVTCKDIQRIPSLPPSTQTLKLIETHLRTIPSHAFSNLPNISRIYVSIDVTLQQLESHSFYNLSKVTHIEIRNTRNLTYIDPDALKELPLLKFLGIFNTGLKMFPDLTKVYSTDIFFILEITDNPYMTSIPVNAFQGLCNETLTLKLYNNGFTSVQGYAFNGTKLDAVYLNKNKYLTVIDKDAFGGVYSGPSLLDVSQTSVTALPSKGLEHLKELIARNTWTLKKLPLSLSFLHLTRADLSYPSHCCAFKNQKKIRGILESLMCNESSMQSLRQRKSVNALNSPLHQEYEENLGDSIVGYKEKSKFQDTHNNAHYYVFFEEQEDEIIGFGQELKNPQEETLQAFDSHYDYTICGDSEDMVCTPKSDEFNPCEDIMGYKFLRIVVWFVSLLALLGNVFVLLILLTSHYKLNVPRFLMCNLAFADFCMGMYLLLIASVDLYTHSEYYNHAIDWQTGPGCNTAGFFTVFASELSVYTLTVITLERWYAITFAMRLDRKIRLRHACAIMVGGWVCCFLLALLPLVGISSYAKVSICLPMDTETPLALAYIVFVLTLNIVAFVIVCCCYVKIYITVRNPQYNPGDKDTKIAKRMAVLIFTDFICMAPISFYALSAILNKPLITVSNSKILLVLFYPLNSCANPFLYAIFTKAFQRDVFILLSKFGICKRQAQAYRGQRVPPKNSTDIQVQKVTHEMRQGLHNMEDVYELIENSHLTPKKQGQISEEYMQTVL
Method in brief: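 TSHR-HEK293 cells (800/well) plated 18 h, then compounds with Ro20-1724 and TSH at 1.5 ng/mL final, 30 min at room temperature. cAMP quantified by HTRF (cAMP-d2/anti-cAMP-cryptate, 1 h); 15 concentrations in triplicate.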

[8] = target: Progesterone receptor (Homo sapiens) (UniProt P06401); test: qHTS assay to identify small molecule antagonists of the progesterone receptor (PR) signaling pathway (AID 1346795; active means well fitted inhibition curve with a large enough effect in the signal ratio in the repeat runs, not every such curve was filed as active; the % refers to the signal ratio; further: potency means the concentration at half of the fitted maximal effect)
Sequence of Progesterone receptor (Homo sapiens) (P06401 whole entry, looked up): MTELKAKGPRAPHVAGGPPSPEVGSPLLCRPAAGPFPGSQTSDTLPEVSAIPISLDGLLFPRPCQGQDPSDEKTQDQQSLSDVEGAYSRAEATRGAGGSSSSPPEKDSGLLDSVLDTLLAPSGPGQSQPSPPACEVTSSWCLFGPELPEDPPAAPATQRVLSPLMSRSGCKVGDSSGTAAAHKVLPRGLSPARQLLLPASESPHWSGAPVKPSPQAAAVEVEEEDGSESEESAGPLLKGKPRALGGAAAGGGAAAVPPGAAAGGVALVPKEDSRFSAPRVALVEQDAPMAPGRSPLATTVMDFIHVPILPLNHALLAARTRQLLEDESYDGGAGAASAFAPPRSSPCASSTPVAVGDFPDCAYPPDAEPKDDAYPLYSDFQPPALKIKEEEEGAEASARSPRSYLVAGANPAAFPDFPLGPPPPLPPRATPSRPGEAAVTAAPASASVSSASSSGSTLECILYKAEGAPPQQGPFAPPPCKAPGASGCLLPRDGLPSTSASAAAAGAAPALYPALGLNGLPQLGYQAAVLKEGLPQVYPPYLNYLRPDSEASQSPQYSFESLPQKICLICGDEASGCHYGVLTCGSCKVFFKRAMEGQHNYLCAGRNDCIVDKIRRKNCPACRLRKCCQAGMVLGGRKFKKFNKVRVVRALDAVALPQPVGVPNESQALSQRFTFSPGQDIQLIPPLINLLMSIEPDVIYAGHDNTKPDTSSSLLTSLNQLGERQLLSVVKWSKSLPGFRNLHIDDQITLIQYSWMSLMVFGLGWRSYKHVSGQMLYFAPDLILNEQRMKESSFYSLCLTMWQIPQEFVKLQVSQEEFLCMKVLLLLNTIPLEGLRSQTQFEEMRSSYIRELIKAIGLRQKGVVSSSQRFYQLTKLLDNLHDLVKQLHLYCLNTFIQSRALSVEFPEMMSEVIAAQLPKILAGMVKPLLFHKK
Method in brief: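 PR-UAS-bla HEK293T cells carrying a UAS-driven beta-lactamase reporter were plated in medium with 2% charcoal-stripped FBS and rested 6 hr at 37C. Compounds were added with 1 nM R5020 (final) for 16 hr, then FRET substrate loaded 2 hr at room temperature.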

[9] = qHTS assay to identify small molecule antagonists of the progesterone receptor (PR) signaling pathway - cell viability counter screen (AID 1346798); further: series mostly up to about 92 µM; nearly all actives have a fitted effect of over 50% in size
Method in brief: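 PR-UAS-bla HEK293T cells in medium with 2% charcoal-stripped FBS were treated with compounds plus R5020 for 16 hr at 37C. Cell viability was then read by CellTiter-Glo luminescence after 30 min at room temperature in the same wells.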

[10] = qHTS assay to identify small molecule agonists of the progesterone receptor (PR) signaling pathway - cell viability counter screen (AID 1346799; calls by dose curve; further: nearly all actives have a fitted effect of over 45% in size; further: potency means the concentration at half of the fitted maximal effect)
Method in brief: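 PR-UAS-bla HEK293T cells, 3,000 per well in medium with 2% charcoal-stripped FBS, were preincubated 6 hr at 37C, then exposed to compounds for 16 hr; viability was read as CellTiter-Glo luminescence after 30 min at room temperature.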

[11] = qHTS assay to identify small molecule antagonists of the TGF-beta/Smad signaling pathway - cell viability counter screen (AID 1346824); further: nearly all actives have a fitted effect of over 50% in size
Method in brief: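 SBE-bla HEK 293T cells, incubated overnight, then compound plus 0.25 ng/mL TGF-beta1 (stock added) for 5 hr at 37 C. Viability was read in the same wells by CellTiter-Glo luminescence after 30 min at room temperature.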

[12] = qHTS assay to identify small molecule agonists of the TGF-beta/Smad signaling pathway - cell viability counter screen (AID 1346829); further: top concentration of the series differs between compounds; nearly all actives have a fitted effect of over 45% in size
Method in brief: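 SBE-bla HEK 293T cells plated overnight, compound exposure 5 hr at 37 C. Viability read in the same wells by CellTiter-Glo luminescence after 30 min at room temperature, following the beta-lactamase read.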

[13] = qHTS assay to identify small molecule agonists of the TGF-beta/Smad signaling pathway (AID 1346859; active means well fitted activation curve with a large enough effect in the signal ratio in the repeat runs, not every such curve was filed as active; the % refers to the signal ratio; further: series mostly up to about 77 µM)
Method in brief: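 HEK 293T cells stably carrying a beta-lactamase reporter driven by the Smad binding element were seeded overnight, exposed to DMSO-dissolved compounds for 5 hr at 37 C, 5% CO2, then loaded with FRET substrate for 2 hr at room temperature.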

[14] = target: Thyrotropin-releasing hormone receptor (Homo sapiens) (UniProt P34981); test: qHTS assay to identify small molecule antagonists of the thyrotropin-releasing hormone receptor (TRHR) signaling pathway (AID 1346877; active means well fitted inhibition curve with a large enough effect in the repeat runs, not every such curve was filed as active; further: series mostly up to about 51 µM)
Sequence of Thyrotropin-releasing hormone receptor (Homo sapiens) (P34981 whole entry, looked up): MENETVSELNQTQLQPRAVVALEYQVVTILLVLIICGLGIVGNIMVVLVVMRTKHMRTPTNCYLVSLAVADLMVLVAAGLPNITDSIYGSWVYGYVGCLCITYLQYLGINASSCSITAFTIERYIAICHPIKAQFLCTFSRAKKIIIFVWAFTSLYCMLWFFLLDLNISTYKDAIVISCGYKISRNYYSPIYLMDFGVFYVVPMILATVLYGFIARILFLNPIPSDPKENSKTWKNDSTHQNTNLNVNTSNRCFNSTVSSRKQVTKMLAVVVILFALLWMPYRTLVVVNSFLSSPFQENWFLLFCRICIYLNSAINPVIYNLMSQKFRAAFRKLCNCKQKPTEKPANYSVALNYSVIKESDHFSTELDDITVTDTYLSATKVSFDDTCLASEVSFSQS
Method in brief: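 Cells (TRHR-HEK293) are plated and kept 18 h at 37 °C/5% CO2. A calcium-sensitive dye is added for 2 h, compound follows for 5 min at room temperature, and TRH is then given at 1 nM final.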

[15] = target: Thyrotropin-releasing hormone receptor (Homo sapiens) (UniProt P34981); test: qHTS assay to identify small molecule agonists of the thyrotropin-releasing hormone receptor (TRHR) signaling pathway (AID 1346891; calls by dose curve; further: series mostly up to about 58 µM)
Method in brief: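 TRHR-expressing HEK293 cells were plated 18 h at 37 °C/5% CO2, loaded with calcium dye 2 h at 37 °C, then given compound in DMSO; fluorescence was read kinetically for 3 min at 1 s intervals.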

[16] = Human pregnane X receptor (PXR) small molecule agonists, qHTS cell viability counter screen (AID 1346977); further: nearly all actives have a fitted effect of over 50% in size; further: potency means the concentration at half of the fitted maximal effect
Method in brief: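 PXR-Luc HepG2 cells in medium with 5% charcoal-stripped FBS were pre-incubated 5hr, then exposed to compounds for 24hr at 37C. Viability was read in the same wells by CellTiter-Fluor fluorescence, reagent added after 23hr with a 1hr incubation.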

[17] = target: Estrogen receptor beta (Homo sapiens) (UniProt Q92731); test: qHTS assay to identify small molecule agonists of the estrogen receptor beta (ER-beta) signaling pathway (AID 1259377; active means well fitted activation curve with a large enough effect in the signal ratio in the repeat runs, not every such curve was filed as active; the % refers to the signal ratio)
Method in brief: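 ER-beta-UAS-bla HEK293T (GripTite) cells carrying a UAS-driven beta-lactamase reporter, in medium with 2% charcoal-stripped FBS, were exposed to compounds for 16 hr at 37C; LiveBLAzer B/G FRET substrate was then added and fluorescence read after 2 hours at room temperature.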

[18] = qHTS assay to identify small molecule agonists of the estrogen receptor alpha (ER-alpha) signaling pathway in the presence of an antagonist - cell viability counter screen (AID 1259386);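 further: series mostly up to about 92 µM; cells exposed to compounds for 22 h at 37 °C before the viability read; nearly all actives have a fitted effect of over 30% in size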
Method in brief: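 Cells are starved of estrogens for 5 days in charcoal-stripped serum, seeded for 24hr and co-treated with ICI-182,780 (10.0nM final) and test compounds. After 22hr at 37C, viability is read as CellTiter-Fluor fluorescence.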

[19] = target: Progesterone receptor (Homo sapiens) (UniProt P06401); test: qHTS assay to identify small molecule agonists of the progesterone receptor (PR) signaling pathway (AID 1346784; calls by dose curve; further: nearly all actives have a fitted effect of over 30% in size)
Method in brief: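 PR-UAS-bla HEK 293T cells carrying a UAS-driven beta-lactamase reporter were seeded in medium with 2% charcoal-stripped FBS, preincubated 6 hr at 37C, then exposed to compounds in DMSO for 16 hr; agonism was read by LiveBLAzer B/G FRET fluorescence.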

[20] = target: Androgen receptor (Homo sapiens) (UniProt P10275); test: qHTS assay to identify small molecule agonists of the androgen receptor (AR) signaling pathway in the presence of an antagonist (AID 1259381; calls by dose curve; further: nearly all actives have a fitted effect of over 15% in size)
Sequence of Androgen receptor (Homo sapiens) (P10275 whole entry, looked up): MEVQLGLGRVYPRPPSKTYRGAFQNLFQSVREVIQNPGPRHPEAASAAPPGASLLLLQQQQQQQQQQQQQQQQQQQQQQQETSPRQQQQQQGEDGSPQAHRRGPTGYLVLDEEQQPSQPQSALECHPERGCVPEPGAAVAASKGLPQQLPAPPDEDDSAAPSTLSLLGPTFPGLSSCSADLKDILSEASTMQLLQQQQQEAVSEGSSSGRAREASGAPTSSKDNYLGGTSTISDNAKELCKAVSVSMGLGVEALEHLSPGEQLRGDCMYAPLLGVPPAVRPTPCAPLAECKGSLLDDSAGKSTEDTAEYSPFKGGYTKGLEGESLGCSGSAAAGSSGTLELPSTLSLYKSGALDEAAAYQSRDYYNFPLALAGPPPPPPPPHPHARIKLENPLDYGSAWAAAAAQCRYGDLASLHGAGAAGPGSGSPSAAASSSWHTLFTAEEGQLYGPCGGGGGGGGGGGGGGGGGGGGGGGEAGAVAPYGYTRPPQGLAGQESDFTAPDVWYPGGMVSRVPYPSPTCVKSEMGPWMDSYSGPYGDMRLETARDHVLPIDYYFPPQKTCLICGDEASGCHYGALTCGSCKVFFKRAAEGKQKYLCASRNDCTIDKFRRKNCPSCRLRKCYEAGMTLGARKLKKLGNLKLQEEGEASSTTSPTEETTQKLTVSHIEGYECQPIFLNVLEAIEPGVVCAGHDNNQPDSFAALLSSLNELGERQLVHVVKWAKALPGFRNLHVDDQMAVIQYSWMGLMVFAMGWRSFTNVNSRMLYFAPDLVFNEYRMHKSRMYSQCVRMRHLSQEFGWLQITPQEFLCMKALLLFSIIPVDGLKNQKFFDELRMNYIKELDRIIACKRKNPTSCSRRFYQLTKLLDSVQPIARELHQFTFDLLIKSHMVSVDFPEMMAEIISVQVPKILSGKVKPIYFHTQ
Method in brief: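 Cells are MDA-kb2 (human breast carcinoma, MMTV-luc, AR/GR responsive). Nilutamide is present at 3.0uM final throughout; compounds are added at 15 concentrations and incubated 16hr at 37C before ONE-Glo luminescence detection.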

SMILES | Potency [1] | Potency [2] | Potency [3] | Potency [4] | Potency [5] | Potency [6] | Potency [7] | Potency [8] | Potency [9] | Potency [10] | outcome [11] | Potency [12] | Potency [13] | outcome [14] | outcome [15] | Potency [16] | Potency [17] | Potency [18] | Potency [19] | Potency [20]
CNc1c2c(nn1C)CCCC2 | inactive | inactive | inactive | inactive | inactive | inactive | inactive | inactive | inactive | inactive | inactive | inactive | inactive | inactive | inactive | inactive | – | – | – | –
CC(C)(O)CCc1ccccc1 | – | inactive | inactive | inactive | inactive | inactive | inactive | inactive | – | inactive | inactive | inactive | – | – | – | inactive | inactive | inactive | – | –
NC(=O)c1ccccc1[N+](=O)[O-] | inactive | inactive | inactive | inactive | inactive | inactive | inactive | – | – | inactive | inactive | inactive | inactive | inactive | inactive | inactive | – | inactive | inactive | –
CC/C=C\C/C=C\C/C=C\CCCCCCCC(=O)OCC | – | inactive | – | inactive | – | inactive | inactive | inactive | – | inactive | inactive | inactive | inactive | inactive | inactive | inactive | inactive | inactive | inactive | –
O=c1[nH]c2cc(C(F)(F)F)c(N3CCOCC3)cc2n(CP(=O)(O)O)c1=O | inactive | inactive | inactive | – | inactive | – | – | inactive | inactive | inactive | inactive | inactive | inactive | inactive | inactive | – | – | inactive | inactive | –
CN(C)CC/C=C1\c2ccccc2Sc2ccc(Cl)cc21 | – | 29.8 µM (active) | 23.7 µM (active) | 18.8 µM (active) | inactive | inactive | 26.6 µM (active) | 21.1 µM (active) | – | – | inactive | – | inactive | inactive | inactive | – | – | inactive | inactive | inactive
Cc1ccc2nc(N)[nH]c(=O)c2c1Sc1ccncc1 | – | inactive | – | – | – | – | – | – | inactive | inactive | inactive | inactive | inactive | inactive | – | inactive | inactive | inactive | – | –
O[C@@H](CNC[C@H](O)[C@H]1CCc2cc(F)ccc2O1)[C@@H]1CCc2cc(F)ccc2O1 | – | – | 11.9 µM (active) | 21.1 µM (active) | inactive | inactive | inactive | 26.6 µM (active) | – | 29.8 µM (active) | inactive | inactive | inactive | – | – | 29.8 µM (active) | inactive | inactive | – | –
CCO[Si](C)(CCCOCC1CO1)OCC (configuration not stated) | – | inactive | inactive | – | inactive | inactive | inactive | inactive | inactive | inactive | – | inactive | inactive | – | – | inactive | inactive | inactive | inactive | –
C1CCCCC1 | inactive | inactive | inactive | inactive | – | inactive | inactive | – | inactive | inactive | inactive | inactive | inactive | inactive | inactive | inactive | – | inactive | – | –
CCCCCCCC/C=C/C(=O)O | – | inactive | – | – | – | inactive | inactive | – | – | inactive | inactive | inactive | inactive | inactive | inactive | – | inactive | inactive | inactive | –
CC(=O)OCC(C)C | – | inactive | – | inactive | inactive | – | – | inactive | inactive | inactive | inactive | inactive | inactive | inactive | – | inactive | inactive | inactive | inactive | inactive
COc1ccc(-c2cc(C(F)F)nn2-c2ccc(S(N)(=O)=O)cc2)cc1F | – | inactive | inactive | – | inactive | – | – | – | – | inactive | – | inactive | – | inactive | inactive | – | inactive | inactive | inactive | –
O=C(NS(=O)(=O)/C=C/c1ccccc1)c1ccc(F)cc1Cl | – | inactive | inactive | inactive | inactive | inactive | – | – | – | – | inactive | inactive | – | inactive | inactive | inactive | inactive | inactive | inactive | –
O=C(O)c1cc(Cl)cc(Cl)c1O | – | inactive | – | inactive | – | inactive | inactive | inactive | inactive | inactive | inactive | – | inactive | inactive | inactive | – | inactive | inactive | inactive | inactive
CSCC[C@H](NC(=O)[C@H](Cc1c[nH]c2ccccc12)NC(=O)CCNC(=O)OC(C)(C)C)C(=O)N[C@@H](CC(=O)O)C(=O)N[C@@H](Cc1ccccc1)C(N)=O | – | inactive | inactive | inactive | inactive | inactive | – | inactive | inactive | inactive | inactive | inactive | – | – | – | inactive | inactive | inactive | – | –
CCCCCCCCCCCC(=O)OCC(O)CO (configuration not stated) | – | inactive | – | – | inactive | – | – | – | inactive | – | inactive | inactive | inactive | inactive | inactive | inactive | inactive | inactive | inactive | –
CC(=O)OCCC(C)CC(C)(C)C (configuration not stated) | – | inactive | inactive | inactive | inactive | inactive | inactive | – | inactive | – | inactive | – | inactive | – | – | inactive | – | inactive | inactive | –
